Results on 40 compounds are retold here after PubChem BioAssay (NCI).

About 83,000 compounds went through this panel and 20% of them were active in at least one assay; those are over-represented in the sample as a whole.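 Activity criterion: percent growth below 10, measured after cells in 96-well plates were exposed to a single compound concentration for 48 hours.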 Unmarked numbers belong to inactive results. Activity calls are given as the source filed them.

The test system of the assay is HL-60(TB) leukemia. Kind of assay: NCI-60 one-dose screen, 48 h (100 = growth as untreated, 0 = no growth, -100 = all killed). As to conditions: 10 µM unless noted. The method, then:
Growth inhibition of the HL-60(TB) human tumor cell line is measured as a screen for anti-cancer activity. Cells are grown in 96 well plates and exposed to the test compound for 48 hours. Compounds are tested at a single concentration, which is 10^-5 M for most compounds. The reported endpoint is percent growth (GI% or GIPRCNT), where numbers from 0 - 100% represent growth inhibition, and numbers from -100% - 0 represent cell death. For example, a value of 40 represents 60% growth inhibition. A value of 0 means no net growth occurred over the course of the experiment. A value of -40 indicates 40% of cells at the beginning of the experiment died by the end of the experiment. A value of -100 means all cells are dead at the end of the experiment.
NCI-60 Human Tumor Cell Lines Screen was performed using the standard one-dose NCI protocol, which is described in more detail at https://dtp.cancer.gov/discovery_development/nci-60/default.htm.
Compounds with GIPRCNT values below 10 were considered active. Activity score was based on GIPRCNT using the following formula: […]
Score is 0 for GIPRCNT values of 100 or above, 50 for GIPRCNT values of 0, and 100 for GIPRCNT values of -100.
In the case of `COC1=CC(=O)c2c(O)c3c(c(O)c2C1=O)CC(C)(O)OC3` (stereo not given), the growth is -57.1% (active).
The result for `Nc1ncc(-c2ccc3ncnc(N4CCc5ccc(Cl)cc54)c3c2)cn1` reads -51.1% (active).
The result for `O=C1NC(=C(Cl)Cl)/C(=N/S(=O)(=O)N2CCCCC2)N1` reads -70.3% (active).
The value for `CN(C)CC1CCC(CN(C)C)C1=O` (stereo not given) was 84.2%.
For the compound `O=C1c2ccccc2-c2ccccc2C1(Cl)Cl`, the growth was -39.6% (active).
As to `CCCCCc1ccc(S(=O)(=O)Nc2cc(-c3csc(NC(C)=O)n3)ccc2N2CCN(C)CC2)cc1`, the growth was -61.7% (active).
The result for `O=C1OC(c2ccccc2)=N/C1=C\c1ccc([N+](=O)[O-])cc1` reads 119%; that for `CN1C(=O)CCC(N2C(=O)c3cccc(NCCOCCOCCNC(=O)c4cc5c(o4)C(=O)c4ccccc4C5=O)c3C2=O)C1=O` (stereo not given), 0.337% (active).
The value for `Fc1ccc(C2CC(c3cccc(Nc4ccncc4)c3)=NN2c2ccccc2)cc1` (stereo not given) was -19.5% (active).
For the compound `COC(=O)[C@H](C)NC(=O)[C@@H]1CCCN1C(=O)CNC(=O)[C@H](C)N`, the growth was 104%.
The value for `CO[C@H]1CC(=O)n2c3ccccc3c3c4c(c5c6ccccc6n1c5c32)C(=O)NC4=O` was 96.9%; that for `COc1cc2c(cc1NC(=O)C(F)(F)F)-c1ccc(NC(=O)C(F)(F)F)cc1C2` was 99.3%; that for `CCN(CC)c1ccc(/C=C\c2cc(C)c3cc(C)ccc3n2)cc1` was 21.5%.
The result for `Cc1ccc2c(c1)c1nc3cc(C)c(C)cc3nc1n2CCN(C)C` reads 11%.
The result for `CCC(Br)(CC)C(=O)c1ccc(OCC(=O)O)c(Cl)c1Cl` reads 111%.
Consider `Cc1ccc(S(=O)(=O)NCCNc2nccc(-c3c(-c4cccc(N)c4)nc4sccn34)n2)cc1`, for which the growth was 110%.
The result for `C=C1C(=O)O[C@H]2[C@H]1CC/C(COC(=O)/C=C\C(=O)NCc1ccc(Cn3c(=O)sn(-c4ccc(OC)cc4)c3=O)cc1)=C\CC[C@@]1(C)O[C@@H]21` reads -35.8% (active); that for `O=C(NCCCNc1cc(-c2cn(-c3ccccc3)nc2-c2cccc(O)c2)ccn1)c1ccccc1`, 8.91% (active); that for `CC(NCCC(c1ccccc1)c1ccccc1)c1ccccc1` (stereo not given), 14.6%.
On to `NC1=CSC2=N/C(=C\c3ccc(Cl)cc3)C(=O)N12`, for which the growth was 39.9%.
The value for `O=C(/C=C/c1cccc(Cl)c1Cl)Nc1ncc(Cc2ccccc2Cl)s1` was -3.06% (active); that for `CC(=Nc1ccc(N(C)C)cc1)c1ccccc1` was 26.1%.
Consider `CCCn1c(=S)sc2c(Cl)nc(C)nc21`, for which the growth is 130%.
`CC1=C(NCCN2CCCC2)C(=O)c2c(OCc3cccc(Cl)c3)cccc2C1=O`: the growth is 94.1%.
The result for `C[C@@H]1CC2C3C[C@H](F)C4=CC(=O)C=C[C@]4(C)[C@@]3(F)[C@@H](O)C[C@]2(C)[C@@]1(O)C(=O)CO` (stereo not given in full) reads 99.1%; that for `COc1ccc2c3c(c4ccccc4cc13)C(=O)N(CCN(C)CCN)C2=O`, -58.1% (active); that for `Cc1cc(C2(c3cc(C)c(O)cc3C)OS(=O)(=O)c3ccccc32)c(C)cc1O`, 87.8%.
The result for `CC(C)CCc1nc2ccc(NCc3ccc(OCCN4CCC(C)CC4)cc3)cc2[nH]1` reads 84.8%; that for `O=C1/C(=C/c2ccc([N+](=O)[O-])s2)Oc2ccc(Cl)cc21`, -20.6% (active); that for `CCOC(=O)CSc1nc(-c2cc(OC)ccc2OC)cc(-c2ccc(OC)cc2)c1C#N`, 98.5%.
The value for `O=C(/C=C/c1ccc(Cl)cc1)c1ccc(Cl)cc1` was 69.2%; that for `N#CCC1CCCC1` was 102%.
In the case of `C=C(C)[C@@H]1CC[C@]2(C(=O)OC)CC[C@]3(C)[C@H](CC[C@@H]4[C@@](C)(CC/C(N)=N/O)[C@H](C(=C)C)CC[C@]43C)[C@@H]12`, the growth is 92.2%.
The value for `C=C1CC[C@@H](C(=O)OC)Cc2nc(C)ccc21` was 100%.
The result for `Cc1cc[n+](CCCCCCCCCC[n+]2ccc(C)cc2)cc1` reads 95.3%; that for `Nc1ncnc2c1N=C(c1ccc([N+](=O)[O-])cc1)CC(c1ccc3c(c1)OCO3)N2` (stereo not given), 105%; that for `C#CCOc1nc(C)cc(C)c1C#N`, 89.5%.
The result for `COC(=O)C[C@@H]1CC=CC(=O)/C1=C(O)/C=C/c1ccccc1` reads -10.7% (active).
`CCCC(CC)(C(=O)Nc1ccc2nc(C)cc(N)c2c1)C(=O)Nc1ccc2nc(C)cc(N)c2c1`: the growth was 100%.
The value for `CNC1=C([N+](=O)[O-])C(c2ccc(OC)cc2)C(C#N)=C(c2cccs2)O1` (stereo not given) was 99.5%.
